# According to PubChem BioAssay AID449762 (Southern Research Specialized Biocontainment Screening …, 2010):
# Hit rate of the full screen: of about 330,000 compounds, about 1,900 (0.58%) were called active. Roughly 4% stayed inconclusive and do not appear here. The list is a sample of the results. Entries with a potency or affinity are not part of this list. Unmarked numbers belong to inactive results. Cut-off read from the data, not from the text of the source: inconclusive = inhibition above about 70% without an active follow-up result; inactive = below that.
# Assay: M. tuberculosis growth inhibition, HTS (AID 449762);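 note: bacterial growth assessed after seven days of incubation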
# Settings: M. tuberculosis H37Rv growth inhibition, 7H9 media; at 25 µM; stronger effect = higher value
row,Compound,inhibition
1,O=C(c1ccc(C(=O)N2CCN(c3ccccc3F)CC2)nc1)N1CCN(c2ccccc2F)CC1,-7.27%
2,CC1(OC(=O)c2cccs2)C(=O)C=C2C=C(c3ccsc3)OC=C2C1=O (configuration not stated),-0.64%
3,O=C(Nc1ccc(Cn2ccnc2)cc1)c1cccc(C(F)(F)F)c1,7.08%
4,O=C(CSC1CCCCC1)Nc1nccs1,-8.08%
5,O=C(Nc1ncc(Cc2ccccc2Cl)s1)c1ccc([N+](=O)[O-])cc1,10.6%
6,CC(C)C(=O)Nc1ncc(Cc2ccccc2Cl)s1,-0.61%
7,COc1ccc(C(=O)OCC(=O)Nc2c(C)cccc2C)cc1,0.88%
8,CC1CCCC(NC(=O)CSC2=Nc3ccccc3C3CC=NN23)C1C (configuration not stated),11.7%
9,Cc1cc(C)n(-c2nc(NCCO)c3c4c(sc3n2)CCCC4)n1,10.4%
10,Cc1cc(C)n(-c2nc(NCCCN(C)C)c3c4c(sc3n2)CCCC4)n1,9.07%
11,CN1CCN(/N=C/c2ccc(Br)cc2)CC1,2.12%
12,O=C(NN=Cc1cccc([N+](=O)[O-])c1)c1cc(-c2cccnc2)nc2ccccc12,5.59%
13,CC1=CC(=O)C(C(C)C)=C/C1=N/OC(=O)c1cccc([N+](=O)[O-])c1,-5.41%
14,CC1=CC(=O)C(C(C)C)=CC1=NC(=O)c1ccc(C)cc1,3.21%
15,CCCOc1ccc(-c2csc3ncn(Cc4ccc(C(=O)O)cc4)c(=O)c23)cc1,11.8%
16,CC1CCc2nc(/C(C#N)=C/c3ccncc3)sc2C1 (configuration not stated),17.6%
17,COc1cc(/C=C(\C#N)c2nc3c(s2)CCCC3)ccc1O,67.9%
18,O=C(NCCC(=O)N1CCN(c2ccccn2)CC1)c1ccc(Cl)cc1,9.44%
19,CC1(C)Cc2c(cnn2-c2ccccc2)C(=O)/C1=N\NC(=O)c1ccccc1O,0.99%
20,CC1(C)Cc2c(cnn2-c2ccccc2)C(=O)/C1=N\NC(=O)c1ccccc1,6.2%
21,COc1cccc(C2CC(c3ccc(Br)cc3)=NN2C(=O)c2ccncc2)c1OC (configuration not stated),10.4%
22,C=C1CCC[C@]2(C)C[C@H]3OC(=O)C(CNC(C)CC)[C@H]3CC12 (some centres not stated),7.33%
23,C=C1CCC[C@]2(C)C[C@H]3OC(=O)C(CNCC(C)C)[C@H]3CC12 (some centres not stated),-0.86%

row,Compound,inhibition
1,CN(C)C(=O)c1ccc(Cl)cc1[N+](=O)[O-],-3.01%
2,COc1ccc(S(=O)(=O)N(C)C[C@H]2Oc3c(NC(=O)NC(C)C)cccc3C(=O)N([C@H](C)CO)C[C@@H]2C)cc1,-6.16%
3,O=c1c2ccccc2nc2c3ccccc3c(NCCN3CCOCC3)nn12,7.65%
4,c1ccc(-c2csc3ncnc(NCCCN4CCOCC4)c23)cc1,0.1%
5,COc1cccc(CNS(=O)(=O)c2c(C(=O)N3CCCC3)c(C)n(C)c2C)c1,3.63%
6,COc1ccc(N2CC(C)Cn3c2nc2c3c(=O)[nH]c(=O)n2C)cc1 (configuration not stated),-7.69%
7,NC(=O)c1c(NC(=O)CSc2nnc(Cc3ccccc3)n2Cc2ccco2)sc2c1CCC2,55.7%
8,CC(=O)OCC1OC(n2ccc3ccccc32)C(OC(C)=O)C(OC(C)=O)C1OC(C)=O (configuration not stated),-6.94%
9,CC(=O)c1cccc(OCC(=O)N2CCN(CC(=O)Nc3cccc(F)c3)CC2)c1,-12.4%
10,O=C(CN1CCN(S(=O)(=O)c2ccc(F)cc2)CC1)Nc1ccc(Cl)c(C(F)(F)F)c1,3.5%
11,COc1ccc(NC(=O)c2sc3nc(C)nc(N4CCOCC4)c3c2C)c(OC)c1,-1.8%
12,CCOc1ccccc1NC(=O)c1sc2nc(C)nc(N3CCOCC3)c2c1C,10.4%
13,CC(C)(C)OC(=O)C[C@H]1C/C=C\C[C@H](CC(=O)N(CCO)Cc2ccccc2)C(=O)N[C@@H](c2ccccc2)COC1=O,-6.06%
14,COc1ccc(OC)c(NS(=O)(=O)Cc2ccccc2)c1,-14.1%
15,Cc1cc(=O)oc2c(C)c(OC(C)C(=O)NCC3CCC(C(=O)O)CC3)ccc12 (configuration not stated),1.04%
16,Cn1ncc(Cl)c1C(=O)Nc1nnc(C2CC2)s1,-2.94%
17,N#CCCN(C(=O)COC(=O)Cc1c[nH]c2ccccc12)c1ccccc1,1.58%
18,N#CCCN(C(=O)COC(=O)CCc1nc2ccccc2c(=O)[nH]1)c1ccc(F)cc1,-3.42%
19,COc1ccc(NC(=O)C2CCN(S(C)(=O)=O)CC2)cc1,-4.9%
20,O=C(CC1SC(=NCC2CCCO2)NC1=O)Nc1cccc2ccccc12 (configuration not stated),6.34%
21,CC(Oc1ccc(Br)cc1)C(=O)NCC(C)(C)N1CCOCC1 (configuration not stated),4.22%
22,COc1cccc(CC(=O)N2CCN(c3ccccc3[N+](=O)[O-])CC2)c1,5.35%
23,COc1ccc(-c2ccc(-c3noc(C)n3)c(OC)n2)cc1,5.33%

row,Compound,inhibition
1,CCc1nc(-c2ccc(-c3ccc(OC)cc3)nc2OC)no1,68.2%
2,COc1cc(OC)cc(OCC(O)Cn2ccnc2)c1 (configuration not stated),7.96%
3,CCC(CC)C(=O)Nc1cc(C(=O)NCCc2ccccc2)ccc1Cl,1.26%
4,Cc1ccc(NC(=O)CN2C(=O)NC(Cc3ccccc3)C2=O)c(Br)c1 (configuration not stated),-0.06%
5,Cc1ccc(SCCC(=O)OC(C(=O)NC(N)=O)C(C)C)cc1 (configuration not stated),-4.48%
6,CSCC[C@H](NC(=O)c1nn(C)c(=O)c2ccccc12)c1nc2ccccc2[nH]1,-4.72%
7,CCCCn1nc(C(=O)NCc2ccccc2CN2CCCC2)c2ccccc2c1=O,-5.37%
8,CCCn1nc(C(=O)Nc2cc(C(=O)OC)ccc2C)c2ccccc2c1=O,3.29%
9,Cn1nc(C(=O)Nc2ccccc2N2CCCC2)c2ccccc2c1=O,54.7%
10,CCCn1nc(C(=O)NNC(=O)c2ccc(OC(F)F)cc2)c2ccccc2c1=O,3.96%
11,CCn1nc(C(=O)N[C@@H](CCSC)c2nc3ccccc3[nH]2)c2ccccc2c1=O,1.2%
12,C/C(=N\NC(=O)CNC(=O)C1COc2ccccc2O1)c1ccc(Cl)cc1 (configuration not stated),1.09%
13,COc1ccc(/C=C/C(=O)OCC(=O)Nc2ccc(Cl)cn2)cc1,10.3%
14,CN1CC[n+]2cnc3ccccc3c21,-2.8%
15,CC1(C)CC(NC(=O)C2CCN(S(=O)(=O)c3ccccc3C(F)(F)F)CC2)CC(C)(C)N1,-16.1%
16,COc1ccccc1C(=O)COC(=O)Cn1nc(C)c([N+](=O)[O-])c1C,-2.3%
17,CCc1cc(=O)oc2c3c(cc(OCC(=O)NCCN4CCOCC4)c12)OC(C)(C)CC3,-4.22%
18,c1ccc(-c2nc(-n3ccnc3)nc(-n3ccnc3)n2)cc1,22.2%
19,c1ccc(-n2ccnc2)cc1,62.1%
20,c1ccc(Cn2cc(-c3cccnc3)cn2)cc1,7.26%
21,CCCOP(=O)(O)c1c([N+](=O)[O-])cc(C(F)(F)F)cc1[N+](=O)[O-] (tested in a mixture with another compound),-2.65%
22,Nc1cc(C(F)(F)F)cc([N+](=O)[O-])c1N,18%
23,COC(=O)c1ccc(CNC(=O)C2CCC(=O)N(CCCc3ccccc3)C2)cc1 (configuration not stated),-9.71%

row,Compound,inhibition
1,O=C(NC1CCCC1)c1ccccc1-c1ccccc1,64.1%
2,O=C(NC1CCCCCCC1)c1ccccc1O,6.43%
3,CN(Cc1ccccc1)S(=O)(=O)c1cccc2nsnc12,-5.13%
4,COC(=O)[C@@H](NC(=O)O[C@@H]1C(=O)c2cc(Br)ccc2O[C@H]1c1cccc(OC)c1)C(C)C,8.75%
5,COc1ccc2c(c1)O[C@@H](c1cccc(C(F)(F)F)c1)[C@H](OC(=O)NCCc1ccc(OC)c(OC)c1)C2=O,8.51%
6,Cc1cc(=O)oc2cc(NC(=S)NNC(=O)c3c(Cl)cnn3C)ccc12,-1.94%
7,CCN(CC)C(=O)c1ccccc1NS(C)(=O)=O,-4.74%
8,CCNC(=O)CSc1nnc(-c2cccs2)o1,17%
9,C=CCNC(=O)CSc1nnc(-c2cccs2)o1,2.45%
10,Clc1ccc(OCCOCCN2CCCCC2)c(Br)c1,-2.44%
11,CC(C)N1CCN(Cc2cccn2-c2cccnc2)CC1CCO (configuration not stated),-3.04%
12,CCOC(=O)C1(CCc2ccccc2)CCN(Cc2ccc(NC(C)=O)cc2)CC1,-6.26%
13,COc1cc2ncnc(NCc3ccccc3F)c2cc1OC,4.17%
14,COc1ccc2cc(C(c3nnnn3CCc3ccccc3)N3CCC(O)CC3)c(=O)[nH]c2c1 (configuration not stated),-12.3%
15,CCc1ccc2[nH]c(=O)c(C(c3nnnn3CCOC)N3CCN(c4ccccc4)CC3)cc2c1 (configuration not stated),-6.34%
16,COc1cccc(OC)c1C(=O)NC(=S)N1CCCCC1c1cccnc1 (configuration not stated),-6.76%
17,O=C(CCC(=O)c1cccs1)OCC(=O)c1ccc(F)cc1,1.25%
18,Cc1nn(Cc2ccccc2)c(C)c1C(=O)OCC(=O)c1cc(C)n(C2CC2)c1C,63.9%
19,COCCn1c(C)cc(C(=O)COC(=O)c2c(C)nn(Cc3ccccc3)c2C)c1C,20.6%
20,CSc1ccc(C(=O)C2CCCN(Cc3cccn3-c3cccnc3)C2)cc1 (configuration not stated),9.15%
21,O=C(c1ccc2c(c1)OCO2)N1CCc2ccccc21,-5.13%
22,Cc1nc(SCC(=O)c2cc3ccccc3oc2=O)c(C#N)c(-c2ccccc2)c1C(=O)Nc1ccccc1,17.1%
23,Cc1nc(SCC(=O)c2cc3ccccc3oc2=O)c(C#N)c(-c2cccs2)c1C(=O)Nc1ccccc1,3.9%
